The panel holds about 83,000 compounds, 20% with a hit somewhere; the sample as a whole holds those more often.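 In brief: 96-well plates, 48 h treatment, single concentration, percent growth endpoint.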 Unmarked numbers belong to inactive results. Active and inactive are the calls of the source. The calls were made as follows: active = growth percent below 10; inactive = the rest.

These results are taken from PubChem BioAssay (NCI).

Test systems include SK-MEL-2 melanoma; EKVX NSCLC; SN12C renal; UO-31 renal; TK-10 renal; ACHN renal; CAKI-1 renal; CCRF-CEM leukemia; MOLT-4 leukemia; RPMI-8226 leukemia; OVCAR-8 ovarian; OVCAR-5 ovarian; OVCAR-4 ovarian; SK-OV-3 ovarian; IGROV1 ovarian; OVCAR-3 ovarian; HS 578T breast; NCI/ADR-RES ovarian; A498 renal; SR leukemia.
Assay in all cases: NCI-60 one-dose screen, 48 h (100 = growth as untreated, 0 = no growth, -100 = all killed)
Holding throughout (details): 10 µM unless noted

In the case of `CC(C)c1c(C(=O)c2ccccc2)c(-c2ccccc2)c(-c2ccc(F)cc2)n1CC[C@@H](O)C[C@@H](O)CC(=O)O`, the growth was 36.2% in the assay with SK-MEL-2 melanoma; 68.2% in the assay on EKVX NSCLC; 31.9% with SN12C renal; 72% in the assay with UO-31 renal; 116% with TK-10 renal; 25.3% in the assay on ACHN renal. Moreover, the growth in the assay with CAKI-1 renal was 21.6%; in the assay on CCRF-CEM leukemia, 81.4%; with MOLT-4 leukemia, 87.6%; in the assay with RPMI-8226 leukemia, 67.1%; in the assay with OVCAR-8 ovarian, 49.6%; in the assay on OVCAR-5 ovarian, 88.2%. Further, the growth in the assay with OVCAR-4 ovarian was 87.5%; in the assay on SK-OV-3 ovarian, 84.5%; in the assay with IGROV1 ovarian, 39.5%; in the assay on OVCAR-3 ovarian it was 83.9%; in the assay with HS 578T breast it was 17.1%; in the assay with NCI/ADR-RES ovarian, 48.9%.
As for `O=C(N=Nc1c(O)[nH]c2ccc(Br)cc12)c1cc(-c2ccccc2)on1`, the growth in the assay on SK-MEL-2 melanoma was 95.6%; in the assay with EKVX NSCLC, 91.3%; in the assay on SN12C renal it was 100%; in the assay on UO-31 renal it was 90.5%; with TK-10 renal, 108%; with ACHN renal, 103%. The growth in the assay on CAKI-1 renal is 88.7%; with CCRF-CEM leukemia it was 102%; in the assay on MOLT-4 leukemia it was 100%; in the assay on RPMI-8226 leukemia, 105%; with OVCAR-8 ovarian, 104%; in the assay on OVCAR-5 ovarian, 98.9%. The growth was 94.9% with OVCAR-4 ovarian; 111% in the assay with SK-OV-3 ovarian; 101% in the assay on IGROV1 ovarian; 115% with OVCAR-3 ovarian; 99.1% with HS 578T breast; 103% in the assay with NCI/ADR-RES ovarian.
`CC(=O)c1cc2c(N)c(C(=O)Nc3ccccc3)sc2nc1C`: the growth with SK-MEL-2 melanoma is 33.3%; in the assay on EKVX NSCLC, 70.1%; with SN12C renal, 90.8%; in the assay with UO-31 renal it was 90.8%; with TK-10 renal it was 76.4%; in the assay with ACHN renal, 91.7%. The growth with A498 renal was 22%; in the assay with CCRF-CEM leukemia it was 84.5%; with MOLT-4 leukemia, 85.6%; with SR leukemia, 51.8%; with RPMI-8226 leukemia, 89%; in the assay with OVCAR-8 ovarian, 93.9%. The growth is 96% with OVCAR-5 ovarian; 88.9% in the assay on OVCAR-4 ovarian; 28.8% in the assay on SK-OV-3 ovarian; 83.9% with IGROV1 ovarian; 90% in the assay with OVCAR-3 ovarian; 69.8% in the assay with HS 578T breast. For the same compound, the growth in the assay with NCI/ADR-RES ovarian is 75.9%.
For the compound `O=C(Cc1ccc(/C=C/C(=O)c2ncc[nH]2)cc1)Nc1ccc(F)cc1`, the growth in the assay with SK-MEL-2 melanoma was 79.1%; in the assay with EKVX NSCLC, 34.8%; in the assay with SN12C renal, 17.4%; in the assay with UO-31 renal, 17.2%; in the assay on TK-10 renal, 35.9%; in the assay on ACHN renal it was 46.4%. Moreover, the growth is 66.9% in the assay with A498 renal; 2.63% (active) in the assay with CCRF-CEM leukemia; 14.7% in the assay on MOLT-4 leukemia; -2.77% (active) in the assay on SR leukemia; -17.9% (active) with RPMI-8226 leukemia; -6.92% (active) in the assay on OVCAR-8 ovarian. The growth in the assay with OVCAR-5 ovarian was 49.1%; in the assay on OVCAR-4 ovarian, 36.6%; with SK-OV-3 ovarian, 52%; with IGROV1 ovarian, 39%; in the assay with OVCAR-3 ovarian, 2.36% (active); in the assay with HS 578T breast, 35.4%. The growth in the assay on NCI/ADR-RES ovarian is 14.5%.
For `COc1ccc(C2C(C#N)=C(N)Oc3n[nH]c(-c4cccs4)c32)cc1I` (stereo unspecified), the growth with SK-MEL-2 melanoma is 101%; in the assay with EKVX NSCLC, 96%; in the assay on SN12C renal it was 96.5%; in the assay on UO-31 renal, 81.8%; in the assay on TK-10 renal it was 99.7%; with ACHN renal, 98.5%. The growth in the assay on A498 renal is 77.4%; in the assay on CCRF-CEM leukemia it was 76.3%; in the assay on MOLT-4 leukemia, 74.9%; in the assay on SR leukemia it was 53.2%; in the assay with RPMI-8226 leukemia, 78.8%; in the assay with OVCAR-8 ovarian, 95%. Besides, the growth was 107% in the assay on OVCAR-5 ovarian; 108% in the assay with OVCAR-4 ovarian; 92.1% with SK-OV-3 ovarian; 91.2% in the assay with IGROV1 ovarian; 91.7% in the assay on OVCAR-3 ovarian; 87.5% with HS 578T breast. Besides, the growth in the assay with NCI/ADR-RES ovarian is 96.2%.
As to `CCN1CCN(c2nc(NCCCNc3ccnc4cc(Cl)ccc34)c3ccccc3n2)CC1`, the growth in the assay with SK-MEL-2 melanoma is -10.5% (active); in the assay with EKVX NSCLC it was 63.1%; with SN12C renal it was 48.2%; in the assay with UO-31 renal, -5.29% (active); in the assay with TK-10 renal, 42.3%; in the assay on ACHN renal, 5.28% (active). The growth with A498 renal was 81%; with CCRF-CEM leukemia it was 12.2%; with MOLT-4 leukemia, 13.6%; in the assay with SR leukemia, -33.3% (active); in the assay on RPMI-8226 leukemia it was -10% (active); in the assay on OVCAR-8 ovarian it was 16.6%. For the same compound, the growth was 55.1% with OVCAR-5 ovarian; 48% with OVCAR-4 ovarian; 60% in the assay with SK-OV-3 ovarian; 59.3% in the assay on IGROV1 ovarian; 54% with OVCAR-3 ovarian; 78.8% with HS 578T breast. Further, in the assay with NCI/ADR-RES ovarian, the growth was 92.6%.
Turning to `CN(C)c1ccc(N=Nc2ccccn2)c(O)c1`, the growth was 27.1% in the assay on SK-MEL-2 melanoma; 17% with EKVX NSCLC; 11.3% with SN12C renal; -8.47% (active) in the assay on UO-31 renal; 38.9% in the assay on TK-10 renal; 6.69% (active) in the assay on ACHN renal. Besides, the growth is 48.2% in the assay with A498 renal; 2.26% (active) in the assay with CCRF-CEM leukemia; 2.31% (active) in the assay on MOLT-4 leukemia; 3.79% (active) in the assay with SR leukemia; 16.2% in the assay on RPMI-8226 leukemia; 16% in the assay on OVCAR-8 ovarian. For the same compound, the growth in the assay with OVCAR-5 ovarian is 68.6%; in the assay with OVCAR-4 ovarian, 28.3%; in the assay on SK-OV-3 ovarian, 19.5%; in the assay with IGROV1 ovarian, 14.9%; in the assay on OVCAR-3 ovarian, 33.2%; with HS 578T breast, 60.9%. Further, in the assay with NCI/ADR-RES ovarian, the growth was 12.4%.
